{"source": "PubChem BioAssay (NCATS)", "key": {"[1]": {"biological_target": "Pyruvate kinase (Leishmania mexicana) (UniProt Q27686)", "sequence (Q27686 2-499 E452W)": "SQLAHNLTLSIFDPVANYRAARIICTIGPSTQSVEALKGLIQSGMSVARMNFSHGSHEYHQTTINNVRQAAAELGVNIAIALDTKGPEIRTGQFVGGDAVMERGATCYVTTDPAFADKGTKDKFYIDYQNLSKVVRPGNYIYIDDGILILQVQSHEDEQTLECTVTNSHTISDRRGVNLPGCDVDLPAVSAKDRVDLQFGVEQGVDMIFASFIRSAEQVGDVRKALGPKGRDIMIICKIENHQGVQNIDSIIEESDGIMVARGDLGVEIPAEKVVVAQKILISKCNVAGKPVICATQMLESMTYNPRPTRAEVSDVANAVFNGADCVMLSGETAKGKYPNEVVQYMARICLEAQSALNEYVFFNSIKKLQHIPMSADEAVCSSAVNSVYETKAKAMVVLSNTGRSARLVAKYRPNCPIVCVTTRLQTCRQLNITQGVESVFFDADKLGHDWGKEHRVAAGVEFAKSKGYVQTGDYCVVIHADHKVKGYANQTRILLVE", "assay": "qHTS Validation Assay for Inhibitors of Leishmania Mexicana Pyruvate Kinase (AID 945)", "settings": "purified L. mexicana pyruvate kinase, enzyme activity, E451W mutant enzyme; series mostly up to 57.5 µM", "summary_of_the_method": "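Eight-point qHTS titrations in triplicate, data normalized to DMSO neutral control. Reaction: 0.2 nM LmPYK E451W mutant, 0.5 mM PEP, 0.1 mM ADP, 7 mM MgCl2, pH 7.2, one hour at room temperature; luminescent ATP detection.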"}, "[2]": {"assay": "MultiTox-Fluor Cytotoxicity Assay - LYMP1-001 - Dead Cells (AID 946)", "settings": "LYMP1-001 lymphoblastoid cells, dead-cell protease fluorescence; series mostly up to 92.2 µM", "summary_of_the_method": "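In this qHTS, 15 uM tetraoctylammonium bromide defined 100% and DMSO defined basal activity. Lymphoblastoid cells (LYMP1-001, 2500 per well) received compound for 16 hr at 37 C before a fluorogenic dead-cell substrate readout at 485/520 nm.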"}, "[3]": {"assay": "MultiTox-Fluor Cytotoxicity Assay - LYMP1-001 - Live Cells (AID 947)", "settings": "LYMP1-001 lymphoblastoid cells, live-cell protease fluorescence viability; series mostly up to 92.2 µM"}, "[4]": {"assay": "Cell Viability - LYMP1-002 - Assay at 16 hr (AID 948)", "settings": "LYMP1-002 lymphoblastoid cell viability; series mostly up to 92.2 µM", "summary_of_the_method": "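In this qHTS, lymphoblastoid LYMP1-002 cells (human) receive compounds for 16 hr at 37 C. Viability is taken from CellTiter-Glo ATP luminescence, and AC50 derives from standard Hill fits.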"}, "[5]": {"assay": "MultiTox-Fluor Cytotoxicity Assay - LYMP1-002 - Live Cells (AID 955)", "settings": "LYMP1-002 lymphoblastoid live-cell protease fluorescence viability; series mostly up to 46.1 µM", "summary_of_the_method": "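Human lymphoblastoid LYMP1-002 cells, 2500/well in complete medium, rested 5 hr at 37 C, then exposed to compounds for 16 hr at 37 C. Live-cell protease cleavage of GF-AFC read by fluorescence (Ex/Em 405/510) after 60 min at room temperature; AC50 from Hill fits.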"}, "[6]": {"assay": "MultiTox-Fluor Cytotoxicity Assay - LYMP1-002 - Dead Cells (AID 960); further: nearly all actives have a fitted effect of over 60% in size", "settings": "LYMP1-002 lymphoblastoid cells, dead-cell protease fluorescence; series mostly up to 46.1 µM", "summary_of_the_method": "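Human lymphoblastoid cells (LYMP1-002), 2500/well in complete medium, were exposed to compounds for 16 hr at 37 C. Dead-cell protease activity was read as bis-AAF-R110 fluorescence (Ex/Em 485/520), normalized to DMSO and 15 uM tetraoctylammonium bromide; AC50 from Hill fits.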"}, "[7]": {"assay": "MultiTox-Fluor Cytotoxicity Assay - LYMP1-003 - Dead Cells (AID 961); further: nearly all actives have a fitted effect of over 70% in size", "settings": "LYMP1-003 lymphoblastoid cells, dead-cell protease fluorescence; series mostly up to 92.2 µM", "summary_of_the_method": "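Acute toxicity is scored as increased dead-cell protease activity in human lymphoblastoid LYMP1-003 cells after 16 h compound exposure in complete culture medium. Activity is normalized to DMSO basal and 15 uM tetraoctylammonium bromide as full response.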"}, "[8]": {"assay": "MultiTox-Fluor Cytotoxicity Assay - LYMP1-003 - Live Cells (AID 962);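 further: cytotoxic hits lower the live-cell protease signal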", "settings": "LYMP1-003 lymphoblastoid cells, MultiTox-Fluor live-cell protease fluorescence; series mostly up to 92.2 µM", "summary_of_the_method": "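LYMP1-003 human lymphoblastoid cells (2500/well) in complete medium were preincubated 5 hr at 37 C, then exposed to compounds for 16 hr at 37 C. Live-cell protease cleavage of GF-AFC read by fluorescence (Ex/Em 405/510); AC50 from Hill fits.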"}, "[9]": {"assay": "Cell Viability - LYMP1-003 - Assay at 24 hr (AID 963)", "settings": "LYMP1-003 lymphoblastoid cell viability; series mostly up to 92.2 µM", "summary_of_the_method": "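Human lymphoblastoid LYMP1-003 cells (2500/well) were rested 5 hr at 37 C, then exposed to compounds in complete medium for 24 hr at 37 C. Cellular ATP was quantified by CellTiter-Glo luminescence, and AC50 values came from Hill fits of concentration-response data.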"}, "[10]": {"assay": "Cell Viability - LYMP1-003 - Assay at 40 hr (AID 964); further: nearly all actives have a fitted effect of over 60% in size", "settings": "LYMP1-003 lymphoblastoid viability; series mostly up to 92.2 µM", "summary_of_the_method": "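Human lymphoblastoid LYMP1-003 cells, 2500/well in complete medium, rested 5 hr at 37 C, then exposed to compounds for 40 hr at 37 C. Viability read as intracellular ATP by CellTiter-Glo luminescence; AC50 from Hill fits of concentration-response data.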"}, "[11]": {"assay": "Cell Viability - LYMP2-003 (AID 965); further: nearly all actives have a fitted effect of over 50% in size", "settings": "LYMP2-003 lymphoblastoid cell viability; series mostly up to 92.2 µM", "summary_of_the_method": "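qHTS, human lymphoblastoid line, 2500 cells/well, complete medium. 24 h drug, 37 C. ATP-based luminescent readout; Hill-fit AC50.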"}, "[12]": {"assay": "Cell Viability - LYMP2-004 (AID 966); further: nearly all actives have a fitted effect of over 65% in size", "settings": "LYMP2-004 lymphoblastoid cell viability, qHTS; series mostly up to 92.2 µM", "summary_of_the_method": "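Human lymphoblastoid cells (2500/well) in complete medium were treated with compounds for 24 hr at 37 C, then intracellular ATP was measured by CellTiter-Glo luminescence. AC50 values came from Hill-equation fits of concentration-response data.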"}, "[13]": {"assay": "Cell Viability - LYMP2-005 (AID 967)", "settings": "LYMP2-005 lymphoblastoid cell viability; series mostly up to 92.2 µM", "summary_of_the_method": "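Luciferase-based ATP quantitation served as the viability measure in human lymphoblastoid LYMP2-005 cells exposed to test compounds for 24 h at 37 C in complete culture medium. Potency (AC50) was obtained by fitting concentration-response curves with the Hill equation.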"}, "[14]": {"assay": "Cell Viability - LYMP2-009 (AID 968); further: nearly all actives have a fitted effect of over 55% in size", "settings": "LYMP2-009 lymphoblastoid cell viability; series mostly up to 92.2 µM"}, "[15]": {"assay": "Cell Viability - LYMP2-011 (AID 969); further: nearly all actives have a fitted effect of over 60% in size", "settings": "LYMP2-011 lymphoblastoid cells viability; series mostly up to 92.2 µM", "summary_of_the_method": "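Human lymphoblastoid cells (2500/well) were plated in complete medium, preincubated 5 hr at 37 C, then exposed to compounds for 24 hr at 37 C. Intracellular ATP was read by CellTiter-Glo luminescence, and AC50 came from Hill-equation concentration-response fits.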"}, "[16]": {"assay": "Cell Viability - LYMP2-013 (AID 970); further: nearly all actives have a fitted effect of over 55% in size", "settings": "LYMP2-013 lymphoblastoid cells viability; series mostly up to 92.2 µM", "summary_of_the_method": "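Human lymphoblastoid cells, 2500/well, were preincubated 5 hr at 37 C, then treated with compounds for 24 hr at 37 C in complete medium. Intracellular ATP was read by CellTiter-Glo luminescence; AC50 from Hill-equation fits of concentration-response data.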"}, "[17]": {"assay": "Cell Viability - LYMP2-015 (AID 971); further: nearly all actives have a fitted effect of over 55% in size", "settings": "LYMP2-015 lymphoblastoid cell viability; series mostly up to 92.2 µM", "summary_of_the_method": "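Human lymphoblastoid cells (2500/well) in complete medium were preincubated 5 hr at 37 C, then compound-treated 24 hr at 37 C. Intracellular ATP was read by CellTiter-Glo luminescence after 30 min at room temperature; AC50 came from Hill-equation concentration-response fits.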"}, "[18]": {"biological_target": "Pyruvate kinase PKM (Homo sapiens) (UniProt P14618)", "sequence (P14618 whole entry, looked up)": "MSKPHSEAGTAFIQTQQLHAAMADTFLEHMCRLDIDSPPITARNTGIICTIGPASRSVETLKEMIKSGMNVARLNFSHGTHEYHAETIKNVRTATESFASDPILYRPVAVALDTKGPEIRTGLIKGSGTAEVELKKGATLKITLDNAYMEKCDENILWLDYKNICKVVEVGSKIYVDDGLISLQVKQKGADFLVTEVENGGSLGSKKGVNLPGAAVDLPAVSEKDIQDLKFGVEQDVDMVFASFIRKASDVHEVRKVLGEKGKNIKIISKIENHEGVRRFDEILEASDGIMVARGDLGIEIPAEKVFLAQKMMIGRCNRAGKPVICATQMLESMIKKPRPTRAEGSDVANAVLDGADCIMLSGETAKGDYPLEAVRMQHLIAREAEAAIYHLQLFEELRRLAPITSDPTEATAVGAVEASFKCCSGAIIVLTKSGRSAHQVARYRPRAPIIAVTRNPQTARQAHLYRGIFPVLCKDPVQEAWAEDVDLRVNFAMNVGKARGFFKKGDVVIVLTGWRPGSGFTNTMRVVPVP", "assay": "qHTS Assay for Activators of Human Muscle Pyruvate Kinase (AID 954; active means well fitted curve in the direction sought with a large enough effect, not every such curve was filed as active)", "settings": "purified human muscle pyruvate kinase, luciferase-coupled luminescence, 1 h; series mostly up to 57.5 µM", "summary_of_the_method": "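Enzyme was run at intermediate activity so both inhibitors and activators could be detected. ATP formed from ADP and PEP by 0.1 nM human PKM2 during a 1 h room-temperature incubation was quantified by coupled luciferase luminescence.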"}}, "note": "Records with an inconclusive call do not appear. A call without a number means that no potency is given here. Active and inactive are the calls of the source. Unless noted, the call rests on the fitted dose curve; in most records, active means well fitted curve in the direction sought with a large enough effect; inconclusive means small, poorly fitted or top-dose-only effect, or another doubt; inactive means no such curve, though single readings can be large; an effect the other way counts as inactive or inconclusive.", "data": [{"smiles": "CCCCCCC/C=C\\CCCCCCCCC(=O)O", "values": [{"measurement": "Potency", "setting": "[1]", "result": "inactive"}]}, {"smiles": "COc1cc(CNC(=O)CCCCCCC(C)C)ccc1O", "values": [{"measurement": "Potency", "setting": "[1]", "result": "inactive"}]}, {"smiles": "C[C@H](O)C(=O)C1=Nc2c(nc(N)[nH]c2=O)NC1", "values": [{"measurement": "Potency", "setting": "[1]", "result": "inactive"}]}, {"smiles": "CC(=O)C(C)=O", "values": [{"measurement": "Potency", "setting": "[1]", "result": "inactive"}, {"measurement": "outcome", "setting": "[2]", "result": "inactive"}, {"measurement": "outcome", "setting": "[3]", "result": "inactive"}, {"measurement": "outcome", "setting": "[4]", "result": "inactive"}, {"measurement": "outcome", "setting": "[5]", "result": "inactive"}, {"measurement": "outcome", "setting": "[6]", "result": "inactive"}, {"measurement": "outcome", "setting": "[7]", "result": "inactive"}, {"measurement": "outcome", "setting": "[8]", "result": "inactive"}, {"measurement": "outcome", "setting": "[9]", "result": "inactive"}, {"measurement": "outcome", "setting": "[10]", "result": "inactive"}, {"measurement": "outcome", "setting": "[11]", "result": "inactive"}, {"measurement": "outcome", "setting": "[12]", "result": "inactive"}, {"measurement": "outcome", "setting": "[13]", "result": "inactive"}, {"measurement": "outcome", "setting": "[14]", "result": "inactive"}, {"measurement": "outcome", "setting": "[15]", "result": "inactive"}, {"measurement": "outcome", "setting": "[16]", "result": "inactive"}, {"measurement": "outcome", "setting": "[17]", "result": "inactive"}]}, {"smiles": "CCCc1c(-c2ccc(O)cc2)nn(-c2ccc(O)cc2)c1-c1ccc(O)cc1", "values": [{"measurement": "Potency", "setting": "[1]", "result": "inactive"}]}, {"smiles": "O=c1onc2n1-c1cc(Br)ccc1OC2", "values": [{"measurement": "Potency", "setting": "[1]", "result": "inactive"}]}, {"smiles": "Oc1ccc(Cn2cc[nH]c2=S)cc1", "values": [{"measurement": "Potency", "setting": "[1]", "result": "inactive"}]}, {"smiles": "O=C(O)C1CCNCC1", "values": [{"measurement": "Potency", "setting": "[1]", "result": "inactive"}]}, {"smiles": "NC(=O)CNCCC(c1ccccc1)c1ccccc1", "values": [{"measurement": "Potency", "setting": "[1]", "result": "inactive"}]}, {"smiles": "NCCCNCCCCNCCCN", "values": [{"measurement": "Potency", "setting": "[1]", "result": "inactive"}]}, {"smiles": "O=C(O)c1ccccc1Nc1ccccc1", "values": [{"measurement": "Potency", "setting": "[1]", "result": "inactive"}]}, {"smiles": "NCCCCN=C(N)N", "values": [{"measurement": "Potency", "setting": "[1]", "result": "inactive"}]}, {"smiles": "CCCC(=O)NCCc1c2n(c3ccc(OC)cc13)CCCc1ccccc1-2", "values": [{"measurement": "Potency", "setting": "[1]", "result": "inactive"}]}, {"smiles": "CCSC(=N)N", "values": [{"measurement": "Potency", "setting": "[1]", "result": "inactive"}]}, {"smiles": "CC(C)Cn1c(=O)n(C)c(=O)c2[nH]cnc21", "values": [{"measurement": "Potency", "setting": "[1]", "result": "inactive"}]}, {"smiles": "C[C@H](NC(=O)/C(C#N)=C/c1ccc(O)c(O)c1)c1ccccc1", "values": [{"measurement": "Potency", "setting": "[1]", "result": "inactive"}]}, {"smiles": "O=C(O)c1cc(=O)cc(C(=O)O)[nH]1", "values": [{"measurement": "Potency", "setting": "[1]", "result": "inactive"}]}, {"smiles": "Nc1nc2[nH]c(=O)cnc2c(=O)[nH]1", "values": [{"measurement": "Potency", "setting": "[1]", "result": "inactive"}]}, {"smiles": "NC(N)=NC(N)=Nc1cccc(Cl)c1", "values": [{"measurement": "Potency", "setting": "[1]", "result": "inactive"}]}, {"smiles": "CC[C@@H]1Cc2cc(O)ccc2C2=C1c1ccc(O)cc1C[C@H]2CC", "values": [{"measurement": "Potency", "setting": "[1]", "result": "inactive"}]}, {"smiles": "N=C(N)c1ccccc1", "values": [{"measurement": "Potency", "setting": "[1]", "result": "inactive"}, {"measurement": "outcome", "setting": "[18]", "result": "inactive"}]}, {"smiles": "COc1ccc(-c2ccc(N)[n+](CCCC(=O)O)n2)cc1", "values": [{"measurement": "Potency", "setting": "[1]", "result": "inactive"}]}]}
